# Screening results (PubChem)
# Shown are actives, neighbours in structure and some others; about 3.3% of the full set was active somewhere.
# Tb PYK inh: T. brucei pyruvate kinase inhibition; hit rate 0.12% among 410,000; TbPYK enzyme, Kinase-Glo Plus ATP luminescence, 45 min; AID 624173; Potency, µM (highest dose often 76.8 µM), without a hit: top-dose activity, negative = inhibition, usual class: inhibitors; further: nearly all actives have a fitted effect of over 50% in size
#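 T. brucei PYK with substrate was exposed to pin-transferred compounds across a concentration series, then started with 130 uM ADP (final). After 45 min at room temperature, Kinase-Glo Plus luminescence was read, normalized and curve-fitted.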
# LmPK inh: blocks Leishmania mexicana pyruvate kinase activity; purified LmPK, Kinase-Glo ATP luminescence, 1 h; Potency, µM (titrated, usually from 57.5 µM), inactives show at the highest dose activity change, negative = inhibition, hits mostly inhibitors; hit rate 0.37% among 290,000; AID 1721
#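 Pyruvate kinase activity monitored as ATP production (luciferase luminescence). Conditions: 0.1 nM enzyme, 0.5 mM PEP, 0.1 mM ADP, 1 h, RT; normalized against uninhibited and no-enzyme wells.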
# RE007 growth inh: less growth of the S. pombe RE007 Vpr strain; S. pombe RE007 Vpr strain, BacTiter-Glo ATP luminescence, 24 h; Potency, µM (top dose mostly 92.2 µM), inactives show top-dose activity change, negative = less growth, actives largely listed as inhibitors; hit rate 0.21% among 360,000; AID 651644; active means well fitted falling curve with a large enough effect; inconclusive means small, poorly fitted or top-dose-only effect; inactive means no such curve, though single readings can be large or run the other way; further: nearly all actives have a fitted effect of over 50% in size
#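 Fission yeast RE007 carrying one integrated HIV-1 vpr copy, seeded at OD 0.01 in PMG+AL medium with 23 nL pinned compound. Grown 24 h at 30 degrees; viability read by BacTiter-Glo luminescence after 5 min.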
# FBPA Giardia inh: blocks Giardia fructose-bisphosphate aldolase activity. purified Giardia FBPA. A8B2U2. Potency, µM (top dose mostly 59.6 µM), for the others: at the highest dose activity, negative = inhibition, actives largely listed as inhibitors. AID 2451. hit rate 0.71% among 290,000; further: nearly all actives have a fitted effect of over 55% in size
# Target sequence (A8B2U2 whole entry, looked up): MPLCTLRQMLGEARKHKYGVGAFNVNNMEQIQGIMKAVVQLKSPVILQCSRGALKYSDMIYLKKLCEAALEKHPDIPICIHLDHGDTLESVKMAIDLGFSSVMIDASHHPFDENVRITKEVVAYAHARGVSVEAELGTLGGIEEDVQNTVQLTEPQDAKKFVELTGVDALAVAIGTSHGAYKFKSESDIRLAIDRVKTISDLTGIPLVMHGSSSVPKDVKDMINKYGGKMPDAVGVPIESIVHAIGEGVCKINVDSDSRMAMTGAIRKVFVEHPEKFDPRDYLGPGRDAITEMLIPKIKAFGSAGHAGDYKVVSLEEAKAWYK
#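 Giardia FBPA (40 nM reagent) was preincubated 10 min at RT with compound (up to 57.5 uM final), then substrate plus GAPDH/TPI/NAD/arsenate coupling system with diaphorase/resazurin was added; resorufin fluorescence (525/598 nm) was read after 20 min.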
# Sm TGR inh: S. mansoni TGR enzyme inhibition. Q962Y6. purified TGR, DTNB reduction, TNB absorbance 405 nm. Potency, µM (series often up to 114 µM), inactives show top-dose activity change, negative = inhibition, actives largely listed as inhibitors. hit rate 3% among 360,000; further: nearly all actives have a fitted effect of over 60% in size
#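 TGR 20 nM + NADPH 100 uM (dispensed conc.), cpd preinc 15 min RT; start with NADPH (500 uM addition) then DTNB (15 mM addition). Kinetic TNB absorbance, 405 nm filter. Four-parameter Hill fit across titration.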
# The depositor's hits bear a star; ? = inconclusive; · = no result given; ! = repeats disagree; [ ] = another dose, or the depositor's remark. Unless noted, the call rests on the fitted dose curve; in most records, active means well fitted curve in the direction sought with a large enough effect; inconclusive means small, poorly fitted or top-dose-only effect, or another doubt; inactive means no such curve, though single readings can be large; an effect the other way counts as inactive or inconclusive. On the % scale 0 is the no-effect control and ±100 the full control effect; potency means the concentration at half of the fitted maximal effect.
SMILES,Tb PYK inh,LmPK inh,RE007 growth inh,FBPA Giardia inh,Sm TGR inh
O=C(NCc1ccco1)C1OCCc2ccccc21 (stereo unspecified),-8.0%,3.6%,23.9%,-8.8%,22.4µM*
O=C(O)c1cccc(NC(=S)NC(=O)c2cccc(OCc3ccccc3)c2)c1,1.4%,-0.7%,10.9%,-11.0%,25.1µM*
CCOC(=O)C1=C(C)NC2=C(C(=O)CCC2)C1c1ccc(O)c(OCC)c1 (stereo unspecified),-11.7%,-0.7%,9.2%,-22.7%,-7.8%
CN(C)c1ccc(C(c2nnnn2CCOC(=O)Nc2ccc(Cl)cc2)N2CCOCC2)cc1 (stereo unspecified),-10.6%,5.7%,0.6%,?,25.1µM*
CCOC(=O)c1c(-c2ccc(C)cc2)csc1NC(=O)c1cc(=O)c2ccc(C)cc2o1,0.8%,·,·,·,-0.3%
O=C(c1cc(C(F)(F)F)cc(C(F)(F)F)c1)N1CCC[C@@]2(CCN(c3ncccn3)C2)C1,1.1%,·,·,0.6%,·
Clc1nssc1=Nc1nncs1,5.01µM*,·,-1.1%,·,50.1µM*
Cc1ccc(NCc2ccc(O)c3ncccc23)cc1,0.7%,10.9%,-14.4%,?,?
COc1ccc2nc(NC(=O)c3cc(C)oc3C)sc2c1,-23.4%,25.1µM*,?,-4.2%,-8.2%
COc1ccc(C)cc1NS(=O)(=O)c1c(C(=O)N2CCCCCC2)c(C)n(C)c1C,3.5%,·,·,·,5.62µM*
Nc1c2c(=O)oc(-c3ccccc3)cc2nn1-c1ccccc1,-4.3%,3.7%,-0.3%,-6.5%,-10.6%
Cc1ccc(-c2nc3ccccc3[nH]2)cc1NC(=O)/C=C/c1ccco1,-15.4%,1.1%,-11.0%,7.5%[12.9 µM],20µM*
Cc1ocnc1C(=O)Nc1ccc(Cl)cc1,-11.4%,-26.4%,-28.7%,-19.6%,1.5%
CC1=CC(C)C(C(=O)O)C(C(=O)O)C1 (stereo unspecified),-3.5%,1.0%,-3.0%,0.2%,2.8%
COC(=O)c1ccc(NS(=O)(=O)c2ccc3c(c2)n(C)c(=O)c(=O)n3C)cc1,3.3%,·,·,·,-4.1%
COc1cc(C(=O)N/N=C/c2coc3ccccc3c2=O)cc(OC)c1OC,-11.5%,-9.1%,-11.4%,16.0%,44.7µM*
COc1ccc2cc(C(=O)NCCO)sc(=O)c2c1OC,1.8%,-2.4%,2.6%,-1.5%,1.5%
Fc1ccc(-n2c(-c3ccc4c(c3)OCO4)n[nH]c2=S)cc1Cl,3.98µM*,14.1µM*,19.1%,9.1%,-6.7%
O=C(C1=C[C@@H](c2ccc(C(F)(F)F)cc2)C[C@@H](OCc2ccc(CO)cc2)O1)N1CCOCC1,2.1%,4.2%,11.4%,-4.0%,?
Cc1[nH]n(-c2ccc(Cl)cc2)c(=O)c1C=NC12CN3CN(CN(C3)C1)C2,2.3%,-5.3%,?,0.4%,-5.0%
CCC(C(=O)NC1C(=O)N2C(C(=O)O)=C(CSc3nnc(C)s3)CSC12)c1ccccc1 (stereo unspecified),2.9%,·,-2.0%,·,3.98µM*
Cc1c(Cl)cccc1NC(=O)COC(=O)c1ccc(CN2CCCC2=O)cc1,-14.2%,·,3.7%,·,-6.4%
COc1ccc(N2C(=O)CC(N3CCC(c4nc5ccccc5[nH]4)CC3)C2=O)cc1 (stereo unspecified),2.1%,-10.6%,39.8µM*,-23.6%,39.8µM*
COc1ccc(CCN2CC(C(=O)OCC(=O)NC(Cc3ccccc3)C(C)=O)CC2=O)cc1OC (stereo unspecified),25.2%,·,-5.1%,·,·
O=C(NC1CCCCCC1)c1ccc(CS(=O)Cc2ccccc2Cl)o1 (stereo unspecified),3.3%,1.8%,7.1%,8.5%,31.6µM*
SMILES,Tb PYK inh,LmPK inh,RE007 growth inh,FBPA Giardia inh,Sm TGR inh
O=c1[nH]nc(SCCS(=O)(=O)c2ccc(F)cc2)n1-c1ccccc1,3.1%,4.2%,?,0.0%,2.2%
COc1cc(C2c3c(oc4cc(C)c(C)cc4c3=O)C(=O)N2CCCN2CCOCC2)ccc1O (stereo unspecified),-14.9%,·,·,·,35.5µM*
CC(=O)N1CCC2(CC1)C(C#N)=C(N)Oc1n[nH]c(C(F)(F)F)c12,2.5%,-1.9%,0.0%,-5.5%,28.2µM*
O=C(Cn1[nH]c(=O)c2ccccc2c1=O)Nc1cccnc1,0.7%,11.3%,-7.3%,-0.6%,-14.7%
O=C(O)c1ccc(CNCc2cccc(Oc3ccccc3)c2)cc1,1.9%,0.4%,-0.5%,1.7%,-30.2%
O=C(CC1Sc2ncnn2C1=O)Nc1ccccc1 (stereo unspecified),-13.9%,8.6%,-15.2%,?,0.501µM*
O=C1c2ccccc2-c2onc3ccc(Oc4ccccc4)c1c23,-7.1%,2.1%,?,?,6.31µM*
CCOC(=O)C1=CCN(S(=O)(=O)c2ccccc2F)C1c1ccc(F)cc1 (stereo unspecified),-13.5%,·,-5.6%,·,·
COC(=O)CN1C(=O)[C@H]2[C@@H](c3ccc(C)o3)N3C(=O)CN(Cc4ccc(-c5ccccc5)cc4)C(=O)[C@@]3(C)[C@H]2C1=O,?,-0.4%,-4.7%,-8.9%,10µM*
S=c1[nH]nc(-c2ccco2)n1/N=C/c1ccc(Cl)cc1,3.98µM*,-12.0%,2.3%,13.0%,-14.1%
CC(=O)NC1(C(F)(F)F)C(=O)Nc2c1c(=O)[nH]c(=O)n2Cc1ccco1 (stereo unspecified),-8.6%,4.9%,2.4%,-9.6%,-4.1%
Cc1nn(CC(=O)N2c3ccccc3NC(=O)C2(C)C)c(C)c1[N+](=O)[O-],3.1%,7.2%,35.8%,5.4%,-12.5%
CCN(CC)S(=O)(=O)c1ccc(C)c(NC(=O)CSc2nnnn2C)c1,-20.0%,·,-5.0%,·,·
Cc1nnc(SCC2=C(C(=O)O)N3C(=O)C(NC(=O)COc4ccc(F)cc4)C3SC2)s1 (stereo unspecified),-18.8%,·,2.0%,·,14.1µM*
O=C(c1ccccc1)c1ccccc1NC(=O)c1ccccc1C(=O)O,-9.6%,·,·,·,2.3%
CCCCn1c(O)c(/C=C/C=C/C=Nc2ccccc2)sc1=S,-11.4%,-0.8%,-1.9%,?,20µM*
O=C1Nc2ccc(Br)cc2C1(O)c1ccc(F)cc1 (stereo unspecified),-6.7%,0.9%,6.1%,-2.0%,7.8%
O=C(Cn1ncc(Cl)c(Cl)c1=O)N1CCN(Cc2ccccc2)CC1,0.7%,10.2%,-11.1%,1.0%,8.91µM*
Cn1cnc([N+](=O)[O-])c1Oc1cccc2ccccc12,4.4%,-0.2%,-15.6%,-9.1%,25.1µM*
Cc1ccc(CNS(=O)(=O)c2c(C(=O)N3CCCCCC3)c(C)n(C)c2C)cc1,0.1%,12.9%,-7.7%,-16.2%,0.6%
O=C1NC(=O)C(=C/C=C/c2coc3ccc(Br)cc3c2=O)C(=O)N1,·,12.4%,·,1.7%,0.794µM*
Cc1[nH]c2ccccc2c1C(c1ccccn1)N1CCC(C(N)=O)CC1 (stereo unspecified),88.6%,4.7%,2.2%,0.6%,0.355µM*
